Hits are enriched below; roughly 15% of the tested compounds scored in any of these assays.
HCV inhibitor = HCV inhibition | hit rate 3.4% among 340,000 | Potency, µM (highest dose often 41.8 µM), without a hit: at the highest dose activity change, negative = inhibition, usual class: inhibitors | Huh7.5.1 HCVcc-Cre infection, luciferase reporter, 44 h; further: potency means the concentration at half of the fitted maximal effect; on the % scale 0 is the no-effect control and ±100 the full control effect
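Cells seeded at 1,000/well and cultured 4 h, then compounds added followed by HCVcc-Cre virus (~0.5 moi). After 44 h further culture, luciferase substrate was added, plates held 15 min at room temperature, and luminescence read for 15 sec.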
Sm TGR inh = blocks Schistosoma mansoni thioredoxin glutathione reductase; Q962Y6; purified TGR, DTNB reduction, TNB absorbance 405 nm; Potency, µM (top dose mostly 114 µM), without a hit: at the highest dose activity change, negative = inhibition, hits mostly inhibitors; hit rate 3% among 360,000; AID 485364; further: potency means the concentration at half of the fitted maximal effect; on the % scale 0 is the no-effect control and ±100 the full control effect; nearly all actives have a fitted effect of over 60% in size
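TGR 20 nM + NADPH 100 uM (dispensed conc.), cpd preinc 15 min RT; start with NADPH (500 uM addition) then DTNB (15 mM addition). Kinetic TNB absorbance, 405 nm filter. Four-parameter Hill fit across titration.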
SARS PLP yeast = inhibitors of SARS-CoV papain-like protease in yeast. AID 485353. hit rate 0.19% among 330,000. S. cerevisiae expressing SARS-CoV PLpro, growth rescue. Potency, µM (top dose mostly 32.9 µM), without a hit: at the highest dose activity, positive = growth rescue, most hits filed as activators; calls by dose curve; further: potency means the concentration at half of the fitted maximal effect; 0% is about no effect; nearly all actives have a fitted effect of over 55% in size
HCMV antiviral = inhibitors of human cytomegalovirus; HFF cells, HCMV-luciferase reporter, 72 h; active compounds read low; activity change, negative = inhibition, % at 57.5 µM; hit rate 4.5% among 410,000; AID 1259415; in the data active means activity change below about -60%; inconclusive means no clear call, values can overlap the other calls; inactive means above about -39%; further: on the % scale 0 is the no-effect control and ±100 the full control effect
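Two-dose cell screen: HFF monolayers treated with compounds and infected with luciferase-expressing HCMV at 1 PFU/cell, 72 h at 37C, then lysed for luciferase measurement.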
Pf growth 48h = P. falciparum growth inhibition at 48 hours (one generation) | P. falciparum luciferase growth in erythrocytes, 48 h | Potency, µM (titrated, usually from 28.7 µM), without a hit: at the highest dose activity change, negative = inhibition, most hits filed as inhibitors | hit rate 5.9% among 310,000; further: potency means the concentration at half of the fitted maximal effect; on the % scale 0 is the no-effect control and ±100 the full control effect
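Compounds are pin-transferred into medium, infected erythrocytes (2% hematocrit, 0.1% parasitemia final) are added, and plates sit one parasite generation at 37 C in 5% CO2. Detection reagent is then added and luminescence measured.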
Pf growth 96h = P. falciparum growth inhibition at 96 hour, primary screen for plastid delayed-death inhibitors. P. falciparum luciferase reporter growth, 96 h. Potency, µM (series often up to 28.7 µM), without a hit: top-dose activity change, negative = inhibition, hits mostly inhibitors. hit rate 6.9% among 320,000. AID 504834; further: potency means the concentration at half of the fitted maximal effect; on the % scale 0 is the no-effect control and ±100 the full control effect
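Plates of compound plus infected erythrocytes (2% hematocrit, 0.05% parasitemia final) incubate 96 hours, 37 C, 5% CO2. Detection reagent added; reduced luminescence from the parasites' luciferase reporter flags inhibition.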
Numbers without * were called inactive; [ ] = dose if it differs, or a comment. Unless noted, the call rests on the fitted dose curve; in most records, active means well fitted curve in the direction sought with a large enough effect; inconclusive means small, poorly fitted or top-dose-only effect, or another doubt; inactive means no such curve, though single readings can be large; an effect the other way counts as inactive or inconclusive.

`COC(=O)C1=CN(c2ccc(F)cc2)C=C(C(=O)OC)C1c1ccc(O)cc1` gave HCV inhibitor 11.2µM*, Sm TGR inh -1.0%, SARS PLP yeast -2.7%, HCMV antiviral -25.3, Pf growth 48h 9.6%[0.00184 µM] and Pf growth 96h -0.4%.
C/C=C\C=C/C(=O)Nc1cccc(C2=NOC3(C2)C[C@@H](C(N)=O)N(C(=O)/C=C/C=C\C)C3)c1 (some centres undefined) was read as HCV inhibitor 6.6%, Sm TGR inh inconclusive, SARS PLP yeast -0.4%, Pf growth 48h 99.4% and Pf growth 96h inconclusive.
Screening CN(Cc1nc2ccccc2c(=O)[nH]1)C(=O)c1cc(C2CC2)nn1-c1ccccc1 returned HCV inhibitor inconclusive, Sm TGR inh -22.5%, HCMV antiviral -14.3, Pf growth 48h inconclusive and Pf growth 96h inconclusive.
Screening CCOC(=O)c1c(NC(=O)CN2CCN(C(=O)c3ccco3)CC2)sc(C)c1C returned Sm TGR inh 0.8%, SARS PLP yeast 2.4%, HCMV antiviral -3.3, Pf growth 48h inconclusive and Pf growth 96h 21.1%.
`C=CCNC(=O)C1COc2ccccc2O1` (centres undefined) gave HCV inhibitor 14.3%, Sm TGR inh 4.6%, SARS PLP yeast 0.2%, HCMV antiviral -1.4, Pf growth 48h 34.3% and Pf growth 96h 54.3%.
For O=C(NC(=S)Nc1ccccc1[N+](=O)[O-])c1cncc(Br)c1 the results were HCV inhibitor -0.8%, Sm TGR inh 20µM*, SARS PLP yeast -4.9%, HCMV antiviral -16.3, Pf growth 48h 7.5% and Pf growth 96h 2.62µM*.
`Cc1cccc(N2C(=O)CC(N3CCOCC3)C2=O)c1` (centres undefined) gave HCV inhibitor -1.2%, Sm TGR inh 50.1µM*, SARS PLP yeast -6.5%, HCMV antiviral 6.0, Pf growth 48h 4.4% and Pf growth 96h -21.6%.
Screening OCc1ccccc1-c1cnc2cccnn12 returned HCMV antiviral -31.2.
COCCn1c(SCC(=O)Nc2ccc(F)cc2)nc2c([nH]c3ccccc32)c1=O was read as HCV inhibitor 17.1%, Sm TGR inh 0.1%, SARS PLP yeast -1.9%, HCMV antiviral 42.9, Pf growth 48h inconclusive and Pf growth 96h 3.29µM*.
`COn1c(SCc2cccc(Cl)c2)nc2ccccc2c1=O` gave HCV inhibitor inconclusive, Sm TGR inh -13.8%, SARS PLP yeast -1.2%, HCMV antiviral inconclusive, Pf growth 48h inconclusive and Pf growth 96h 10.4µM*.
Screening CCOc1ccccc1NS(=O)(=O)c1c(C)nc2sccn2c1=O returned Sm TGR inh 0.1% and HCMV antiviral 23.8.
CSc1ccc(C2Nc3cccc4cccc(c34)N2)cc1 was read as HCV inhibitor 9.4%, Sm TGR inh 25.1µM*, SARS PLP yeast -2.3%, HCMV antiviral 102.3, Pf growth 48h inconclusive and Pf growth 96h inconclusive.
Screening COc1ccc(CN2C(=O)C(CC(C)C)Nc3ncnc(N4CCCCC4)c32)cc1 (centres undefined) returned HCV inhibitor -23.6%, Sm TGR inh -3.9%, SARS PLP yeast -1.6%, HCMV antiviral -15.2, Pf growth 48h inconclusive and Pf growth 96h inconclusive.
Screening Cc1c(C)n(CCc2ccccc2)c2ncnc(NN)c12 returned HCV inhibitor -17.7%, Sm TGR inh 3.0%, SARS PLP yeast -2.2%, HCMV antiviral -39.9, Pf growth 48h -3.0% and Pf growth 96h -48.4%.
Screening Cc1ccccc1NC(NC(=O)c1cccnc1)C(Cl)(Cl)Cl (centres undefined) returned HCV inhibitor -10.4%, Sm TGR inh -16.5%, SARS PLP yeast 19.8%, HCMV antiviral -9.7, Pf growth 48h inconclusive and Pf growth 96h -11.8%.
Screening CN1c2ccccc2N(C)C1c1ccc2c(c1)OCO2 returned HCV inhibitor 4.8%, Sm TGR inh -2.4%, SARS PLP yeast 2.0%, HCMV antiviral -20.6, Pf growth 48h 4.65µM* and Pf growth 96h 28.3%.
COc1ccc(OC)c(-c2csc(N(Cc3ccco3)C(=O)c3cccs3)n2)c1 was read as HCV inhibitor 12.6µM*, Sm TGR inh -21.7%, SARS PLP yeast 7.6%, HCMV antiviral -8.3, Pf growth 48h 9.28µM* and Pf growth 96h inconclusive.
Screening Cc1ccc2sc(N(CCCN(C)C)C(=O)c3ccco3)nc2c1C returned Sm TGR inh -2.2% and HCMV antiviral -61.9*.
Screening C=CCOc1cccc(/C=C2\C(=O)N(Cc3ccc(C)cc3)C(C)=C2C(=O)OC)c1 returned HCV inhibitor -23.2%, Sm TGR inh -32.5%, SARS PLP yeast -4.5%, HCMV antiviral 36.1, Pf growth 48h 14.7µM* and Pf growth 96h 6.57µM*.
For O=C(c1cccs1)N1CCc2c([nH]c3ccccc23)C1c1ccc(Cl)cc1 (centres undefined) the results were HCV inhibitor inconclusive, Sm TGR inh -23.4%, SARS PLP yeast -8.9%, HCMV antiviral inconclusive, Pf growth 48h 10.4µM* and Pf growth 96h 10.4µM*.
`CC(C)(C)c1ccc(CC(=O)N2CCC2(C)C(=O)NCCC#N)cc1` (centres undefined) gave HCMV antiviral -6.7.
`O=S(=O)(c1ccc(Br)s1)N1CCN(c2ccc(F)cc2)CC1` gave HCV inhibitor 16.3%, Sm TGR inh 25.1µM*, SARS PLP yeast -1.1%, HCMV antiviral 1.5, Pf growth 48h inconclusive and Pf growth 96h -2.6%.
`Cc1nnsc1S(=O)c1ccc(Cl)c(Cl)c1` (centres undefined) gave HCV inhibitor -24.6%, Sm TGR inh inconclusive, SARS PLP yeast -1.0%, HCMV antiviral inconclusive and Pf growth 96h 5.22µM*.
`C/C=C/C(=O)Nc1cccc(C2=NOC3(C2)C[C@@H](C(N)=O)N(C(=O)c2cc([N+](=O)[O-])cc([N+](=O)[O-])c2C)C3)c1` (some centres undefined) gave HCV inhibitor 7.1%[8.37 µM], Sm TGR inh 2.9%, SARS PLP yeast 1.3%, HCMV antiviral -74.2*, Pf growth 48h inconclusive and Pf growth 96h inconclusive.
For CCOC(=O)Cc1cc(-c2ccc(O)cc2)nc2ccc3ccccc3c12 the results were HCV inhibitor inconclusive, Sm TGR inh 14.4%, SARS PLP yeast -3.3%, HCMV antiviral -9.7, Pf growth 48h inconclusive and Pf growth 96h 11.7µM*.
`CCOC(=O)c1ccc(N2C=C(C(=O)OC)C(c3ccc(OC)c(O)c3)C(C(=O)OC)=C2)cc1` gave HCV inhibitor inconclusive, Sm TGR inh -20.5%, SARS PLP yeast -0.2%, HCMV antiviral -31.8 and Pf growth 96h -27.8%.
